Screening results as filed in PubChem.
Lassa entry inh – qHTS for Inhibitors of binding or entry into cells for Lassa Virus. Lassa virus pseudotype entry inhibition, cell reporter. Potency, µM (titrated, usually from 37.9 µM), for inactives: at the highest dose activity change, negative = inhibition, actives largely listed as inhibitors. 300,000 tested, 1.2% active. AID 540256, 2011; calls by dose curve; tested in HEK293 cells; note: potency is the fitted concentration of half-maximal effect; % is set by controls: 0 for no effect and ±100 for the full control effect; nearly all actives have a fitted effect of over 50% in size
CHX counter – Cycloheximide Counterscreen for Small Molecule Inhibitors of Shiga Toxin; max response, %; 300,000 tested, 12% active; cell reporter, cycloheximide protein synthesis inhibition counterscreen; AID 2314, 2010; in the data active = max response mostly above about 13%, no sharp cut-off; inactive = mostly below about 14%; note: read at 38.3 µM for the half of the compounds with a filed dose; 0% is about no effect
Shiga inhibitor – A qHTS for Small Molecule Inhibitors of Shiga Toxin; Vero cells, Shiga toxin protein synthesis inhibition reporter; inhibition, % at 38.7 µM; 290,000 tested, 9.2% active; AID 2315, 2010; in the data active = inhibition mostly above about 28%, no sharp cut-off; inactive = mostly below about 43%; note: 0% is about no effect
MARV entry inh – qHTS for inhibitors of binding or entry into cells for Marburg Virus; 300,000 tested, 1.8% active; Marburg virus pseudotyped entry inhibition, cell reporter; Potency, µM (doses to about 37.8 µM), for inactives: at the highest dose activity change, negative = inhibition, hits mostly inhibitors; calls by dose curve; tested in HEK293 cells; note: potency is the fitted concentration of half-maximal effect; % is set by controls: 0 for no effect and ±100 for the full control effect
Starred values were filed as active, the others as inactive; [ ] = another dose, or the depositor's remark. This is a sample that favours compounds with a hit; in the whole collection about 12% have one here.

How did CCN(CC)C(=O)CSc1nc(-c2ccc(C)cc2)nc2c1Cc1c(CO)cnc(C)c1O2 do in these assays?
Lassa entry inh: 0%[46.1 µM]

Results for O=C(CSc1nc2ncccc2[nH]1)NCc1ccccc1 ?
Lassa entry inh: -4%; CHX counter: 16*; Shiga inhibitor: 6; MARV entry inh: -3%

Results for COc1ccc(Oc2ccc(/C=C/C(=O)c3ccc(O)cc3)cc2[N+](=O)[O-])cc1 ?
Lassa entry inh: 13µM*; CHX counter: 7; Shiga inhibitor: 20; MARV entry inh: inconclusive

What do the screens show for `Cc1cc(/C=N/Nc2ccc([N+](=O)[O-])cn2)c(C)n1-c1ccccc1`?
Lassa entry inh: 16%; CHX counter: 27*; Shiga inhibitor: 78*; MARV entry inh: -18%

How did CC(C)(C)C1CCc2c(sc(NC(=O)CCC(=O)O)c2C(=O)Nc2ccccc2C(F)(F)F)C1 (stereo not drawn) do in these assays?
Lassa entry inh: -6%[46.1 µM]; MARV entry inh: inconclusive

How did CC(=O)c1ccc(S(=O)(=O)Nc2cccc(-c3cn4c(n3)SCC4)c2)cc1 do in these assays?
Lassa entry inh: -14%; CHX counter: 14; Shiga inhibitor: 12; MARV entry inh: -12%[46.1 µM]

Results for COC(=O)c1ccc(NC(=O)C2CCCCC2C(=O)O)cc1 (stereo not drawn) ?
Lassa entry inh: 1%; CHX counter: 1; Shiga inhibitor: -4; MARV entry inh: inconclusive

Results for COc1ccc(-c2nc3cccc(C)n3c2NCC2CCCO2)cc1O (stereo not drawn) ?
Lassa entry inh: 13%; CHX counter: 8.1*; Shiga inhibitor: 46*; MARV entry inh: -25%[46.1 µM]

How did Fc1ccc(CNc2ccccn2)cc1 do in these assays?
CHX counter: 20*; Shiga inhibitor: 26*

How did Fc1cccc(F)c1-c1nc(-c2ccncc2)no1 do in these assays?
Lassa entry inh: -3%[46.1 µM]; CHX counter: 48*; Shiga inhibitor: 86*

What do the screens show for `O=C(N/N=C/c1c[nH]c2ccccc12)c1sc2ccccc2c1Cl`?
Lassa entry inh: 7%; CHX counter: 25*; Shiga inhibitor: 19*; MARV entry inh: -24%

What do the screens show for `COc1ccc2oc(-c3ccc(C)c(NC(=O)c4ccc(N5CCOCC5)c([N+](=O)[O-])c4)c3)nc2c1`?
Lassa entry inh: -5%; CHX counter: 59*; Shiga inhibitor: 134*; MARV entry inh: -29%

Results for COc1ccccc1C(=O)Nc1ccc(S(=O)(=O)Nc2nc(C)cc(C)n2)cc1 ?
Lassa entry inh: -4%[46.1 µM]; MARV entry inh: -3%[46.1 µM]

How did O=C(Cc1ccc(Nc2nc3ccc(Br)cc3[nH]2)cc1)NCCc1cccs1 do in these assays?
CHX counter: 15*; Shiga inhibitor: 19

Results for CC(=O)Nc1nc(-c2cccc3ccccc23)cs1 ?
Lassa entry inh: -13%[46.1 µM]; CHX counter: 15*; Shiga inhibitor: 15; MARV entry inh: inconclusive

What do the screens show for `O=[N+]([O-])c1ccc(N/N=C2/CCCCC2c2ccccn2)cc1` (stereo not drawn)?
Lassa entry inh: inconclusive; CHX counter: -2; Shiga inhibitor: 15; MARV entry inh: 1.1µM*

What do the screens show for `CNC(=O)CSc1ncnc2c1cnn2-c1ccccc1`?
Lassa entry inh: -11%; CHX counter: 35*; Shiga inhibitor: 69*; MARV entry inh: 4%[46.1 µM]

What do the screens show for `COc1cc(/C=C(\C#N)C(=O)Nc2cccc(C(=O)O)c2)ccc1OCc1ccc(Cl)cc1`?
Lassa entry inh: 18%[46.1 µM]; CHX counter: 52*; Shiga inhibitor: 107*; MARV entry inh: inconclusive

What do the screens show for `Cc1ccc(Nc2cc(-n3cccn3)ncn2)c(C)c1`?
Lassa entry inh: -4%; CHX counter: 28*; Shiga inhibitor: 22; MARV entry inh: -3%

What do the screens show for `COc1ccc(-c2nc(C#N)c(NCCCN3CCOCC3)o2)cc1`?
CHX counter: -3; Shiga inhibitor: 24

Results for COc1ccc([N+](=O)[O-])cc1NC(=O)c1ccccc1N(C)S(C)(=O)=O ?
Lassa entry inh: 7%[46.1 µM]; CHX counter: 0; Shiga inhibitor: -24; MARV entry inh: 1%[46.1 µM]

What do the screens show for `CC(=O)c1ccc(NC(=O)c2cn(-c3ccccc3)nc2-c2ccncc2)cc1`?
Lassa entry inh: inconclusive; CHX counter: 0; Shiga inhibitor: 10; MARV entry inh: inconclusive

What do the screens show for `Cc1cc(C)n(-c2ncccc2[N+](=O)[O-])n1`?
Lassa entry inh: -3%; CHX counter: -2; Shiga inhibitor: 8; MARV entry inh: 2%

Results for C/C(CC(=O)Nc1ccc2c(c1)OCCO2)=N\NC(=O)c1cccc(O)c1 ?
Lassa entry inh: 2%; CHX counter: 33*; Shiga inhibitor: 84*; MARV entry inh: 0%[46.1 µM]

How did Cc1[nH]n(-c2ccccc2)c(=O)c1C=NCC1CCCO1 (stereo not drawn) do in these assays?
CHX counter: 23*; Shiga inhibitor: 49*

How did O=C(O)CSc1nc2c(cnn2-c2ccccc2)c(=O)n1-c1ccc(Br)cc1 do in these assays?
Lassa entry inh: 1%; CHX counter: -3; Shiga inhibitor: -8; MARV entry inh: inconclusive

How did CCc1cc2c(=O)n(CC(=O)NC3CCCCC3)cnc2s1 do in these assays?
CHX counter: 7; Shiga inhibitor: -18

How did CCc1cccc2c(C(=O)CCl)c[nH]c12 do in these assays?
Lassa entry inh: -22%[46.1 µM]; CHX counter: 3; Shiga inhibitor: -24; MARV entry inh: inconclusive

Results for Cc1cc(NC(=O)C2CCN(C(=O)c3ccco3)CC2)ccc1Br ?
Lassa entry inh: 16%; MARV entry inh: 15%

How did c1ccc(-c2ccc(CNC3CC3)cc2)cc1 do in these assays?
Lassa entry inh: inconclusive; CHX counter: 23*; Shiga inhibitor: 21; MARV entry inh: 13%[46.1 µM]

Results for S=c1[nH]nc(COc2ccccc2)n1/N=C/C=C/c1ccco1 ?
Lassa entry inh: 0.79µM*; CHX counter: -1; Shiga inhibitor: -4; MARV entry inh: -16%[46.1 µM]

What do the screens show for `O=C(Nc1ccc(F)cc1F)c1cc2n(n1)C(C(F)(F)F)C1CCCCC1N2` (stereo not drawn)?
Lassa entry inh: 7%; CHX counter: 30*; Shiga inhibitor: 84*; MARV entry inh: inconclusive

How did O=C(COc1cccc2ccccc12)NNC(=O)c1cccs1 do in these assays?
Lassa entry inh: -8%; CHX counter: -1; Shiga inhibitor: -18; MARV entry inh: 22%

Results for CC(C)C(=O)c1cc2c(cc1NC(=O)c1ccccc1)OCCO2 ?
Lassa entry inh: 1%; CHX counter: -1; Shiga inhibitor: -4; MARV entry inh: inconclusive

What do the screens show for `N#Cc1ccccc1/C=N/Nc1nc(-c2ccccc2)c2cc(Cl)ccc2n1`?
Lassa entry inh: 18%; CHX counter: -3; Shiga inhibitor: -12; MARV entry inh: inconclusive

What do the screens show for `c1ccc(-c2nnc3sc(-c4ccncc4)nn23)cc1`?
Lassa entry inh: 5%; CHX counter: -3; Shiga inhibitor: -16; MARV entry inh: -19%

What do the screens show for `CC(=O)Nc1ccc2c(c1)n(C)c(=O)n2C`?
Lassa entry inh: 26%; CHX counter: 1; Shiga inhibitor: 11; MARV entry inh: 3%

How did N/C(=N\OC(=O)c1ccccc1F)c1ccc([N+](=O)[O-])cc1 do in these assays?
CHX counter: 30*; Shiga inhibitor: 39

How did COc1cccc2cc(C(C)=O)oc12 do in these assays?
Lassa entry inh: -16%; CHX counter: -2; Shiga inhibitor: -5; MARV entry inh: -20%

Results for CC(=O)SC1CC2=CC(=O)CC[C@]2(C)C2CC[C@@]3(C)C(CC[C@@]34CCC(=O)O4)C12 (stereo partly drawn) ?
Lassa entry inh: inconclusive; MARV entry inh: 5%

How did Cn1cc(C=O)c(-c2ccc3c(c2)OCCCO3)n1 do in these assays?
Lassa entry inh: 25%[46.1 µM]; CHX counter: 44*; Shiga inhibitor: 83*; MARV entry inh: 1%[46.1 µM]
